High-throughput results (PubChem)
This is a sample that favours compounds with a hit; in the whole collection about 22% have one here.
CYP2C9 act: CYP2C9 (human) activation; recombinant CYP2C9, luciferin-H conversion, luminescence; stronger effect = higher value; factor 1 = untreated enzyme, 0 = blocked; activation factor at 5 µM; actives 1.4% (n = 96,000); AID 1024;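 active = activation factor of 2 or more for CYP2C9 at a 5 µM dose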
Target sequence (P11712 whole entry, looked up): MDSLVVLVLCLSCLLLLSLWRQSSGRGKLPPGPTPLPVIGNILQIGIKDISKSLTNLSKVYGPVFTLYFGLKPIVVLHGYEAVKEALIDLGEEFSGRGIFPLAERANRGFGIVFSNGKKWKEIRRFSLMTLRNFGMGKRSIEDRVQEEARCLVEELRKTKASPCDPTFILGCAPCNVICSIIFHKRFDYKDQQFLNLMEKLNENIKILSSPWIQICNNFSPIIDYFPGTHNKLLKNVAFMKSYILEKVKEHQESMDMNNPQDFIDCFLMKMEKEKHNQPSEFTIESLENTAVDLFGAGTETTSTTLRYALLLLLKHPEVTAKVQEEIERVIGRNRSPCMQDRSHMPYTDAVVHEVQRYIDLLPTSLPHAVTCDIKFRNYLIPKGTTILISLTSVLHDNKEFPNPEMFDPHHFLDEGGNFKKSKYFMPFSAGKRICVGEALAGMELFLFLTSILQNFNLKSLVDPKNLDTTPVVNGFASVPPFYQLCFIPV
CYP2C19 inh: inhibitors of human CYP2C19. P33261. CYP2C19 Supersomes, luciferin-H EGE luminescence, 30 min. inhibition, % at 5 µM. actives 21% (n = 96,000);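 active = CYP2C19 inhibition above a set limit at 5 µM in the primary screen, cut at about 50% in these data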
Measles CPE: protection of cells from measles virus; Measles virus-infected cells, CPE protection, absorbance; protection (pct of control), % at 4 µM; actives 1.5% (n = 140,000); in the data active = protection mostly above about 24%, no sharp cut-off; inactive = mostly below about 26%
CYP2C9 inhib: inhibitors of human CYP2C9. CYP2C9 Supersomes, luciferin-H conversion, luminescence. inhibition, % at 5 µM. actives 20% (n = 96,000). AID 777;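 active = blocking of liver enzyme CYP2C9 beyond about 50% at 5 µM, limit read from the data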
CYP2C19 act: activators of human cytochrome P450 2C19; 96,000 tested, under 10 active; activation factor at 5 µM; AID 1025; recombinant CYP2C19, luciferin-H EGE luminescence; stronger effect = higher value; 0 = fully inhibited enzyme, 1 = untreated enzyme; P33261;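 active = activation factor of at least 2 at 5 µM in the primary screen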
Hits are given with their value; - = inactive; . = no result shown.

SMILES	CYP2C9 act	CYP2C19 inh	Measles CPE	CYP2C9 inhib	CYP2C19 act
CCOc1ccc(C2CC(=O)c3c([nH]c(C(=O)OC)c3C)C2)cc1OC (configuration not stated)	-	-	-	52	-
CCOC(=O)CSc1nc2ccccc2n2cnnc12	-	-	-	-	-
CC(C)c1nc(NCC2CCCO2)c(C#N)c2c1COC(C)(C)C2 (configuration not stated)	-	54	-	82	-
CS(=O)(=O)NCCOc1ccc(S(=O)(=O)N2CCCc3ccccc32)cc1	2.1	75	-	-	-
CC(=O)Nc1ccc(NC(=O)C(C)OC(=O)CN(C)S(=O)(=O)c2ccc(Cl)cc2)cc1 (configuration not stated)	-	75.3	-	60.3	-
C/C(CC(=O)Nc1cc(C)ccn1)=N\NC(=O)COc1cccc(C)c1	-	-	-	-	-
c1ccc(CSc2nnc(Cc3ccccn3)o2)cc1	-	-	-	-	-
Cc1cccc(C)c1NC(=O)C1CCCNC1 (configuration not stated)	-	-	-	-	-
COc1ccc(CN2CC(C(=O)NCCCN3CCOCC3)CC2=O)cc1 (configuration not stated)	-	-	-	-	-
Cc1ccc2[nH]c(=O)c(N3CCOCC3)c(-c3ccccc3)c2c1	-	-	77.6	-	-
CCCc1nc2oc3c(NCc4ccccn4)ncnc3c2c2c1COC(C)(C)C2	-	-	-	52	-
CC(C)CC(c1nnnn1Cc1ccccc1)N1CCN(C(=O)c2ccco2)CC1 (configuration not stated)	-	87	-	65	-
O=C(Cn1cnc2ccccc2c1=O)Nc1ccc(-c2nnc3n2CCCCC3)cc1	-	-	-	-	-
CCc1ccc(NC(=O)C(NS(=O)(=O)c2cccc3nsnc23)c2ccccc2)cc1 (configuration not stated)	.	.	-	.	.
COc1ccc(-c2nn(-c3ccccc3)cc2/C=N/NC(=O)c2cccc(S(=O)(=O)Nc3ccccc3OC)c2)cc1	.	.	-	.	.
O=C(COC(=O)c1ccccc1)NCC1CCCO1 (configuration not stated)	-	-	-	-	-
COc1ccc(N(C(=O)Cn2nnc(-c3ccc(Cl)cc3)n2)C(C(=O)NCC2CCCO2)c2ccc(C)cc2)cc1 (configuration not stated)	-	-	-	-	-
COc1ccc(Cl)cc1NC(=O)C(C)Sc1n[nH]c(N)n1 (configuration not stated)	2.3	-	-	-	-
CC(=O)Nc1ccc(S(=O)(=O)N(C)CC(=O)OCC(=O)c2cc(C)n(-c3ccc4c(c3)OCO4)c2C)cc1	.	.	-	.	.
N#Cc1ccc(-c2cccnc2)nc1SCc1ccc(Cl)cc1Cl	-	-	-	56	-
O=C(NCCc1ccccc1)c1cccnc1N1CCCCCC1	-	72	36	61	-
Cn1c(SCc2nnc(-c3ccccc3Br)o2)nc2sc3c(c2c1=O)CCC3	-	77.4	-	94.4	-
COc1ccc(-c2nnc(SCC(=O)NC(C)c3ccccc3)o2)cc1 (configuration not stated)	-	59.2	-	-	-
CCCCNC(=O)Nc1cc(C)on1	-	-	-	-	-
CCC/C(O)=C1\C(=O)CC(C)(C)CC1=Nc1ccc(OC)cc1OC	-	97	-	95	-
SMILES	CYP2C9 act	CYP2C19 inh	Measles CPE	CYP2C9 inhib	CYP2C19 act
COc1nc2c(C)cccc2cc1-c1noc(-c2ccncc2)n1	-	63	.	-	-
COc1ccc(S(=O)(=O)Nc2ccccc2OC)cc1C	2.9	100.0	-	-	-
O=C(NCc1ccccc1)c1ccc(-c2ccccc2F)o1	-	62	-	-	-
COc1cccc(NC(=S)NNC(=O)Cn2nc(C(F)F)cc2C(F)F)c1	.	.	-	.	.
Cc1ccc(S(=O)(=O)Cn2nnnc2CN2CCN(C(=O)c3ccco3)CC2)cc1	-	-	-	-	-
COc1cccc(C2(O)CCN(C(=O)c3cccs3)CC2)c1	-	-	-	-	-
Fc1ccc(C2NC(=S)NC3=C2N2CCC3CC2)cc1 (configuration not stated)	-	-	-	-	-
Cc1ccc(C2CC(c3ccco3)n3ncnc3N2)cc1 (configuration not stated)	-	91	-	-	-
CCc1ccc(C(=O)COC(=O)CNC(=O)c2cccs2)cc1	-	-	-	-	-
COC(=O)c1ccc(NC(=S)NCCc2ccccc2)cc1	.	.	-	.	.
O=C(C1CC1)N1CCc2cc(S(=O)(=O)NCCC3=CCCCC3)ccc21	-	-	-	-	-
Cc1ccc(Oc2ccccc2/C=C2\SC(=O)N(C)C2=O)cc1	-	51	-	-	-
CC1(C)Cc2c(C#N)c(OCC(=O)c3ccc(Cl)cc3)nc(-c3ccoc3)c2CO1	-	79.4	-	-	-
C=CCn1c(N)c(C(=O)Nc2cccc(C)c2)c2nc3ccccc3nc21	-	-	-	-	-
CCOC(=O)C1=C(C)NC(=O)NC1c1ccc(OC(C)C(=O)O)c(OC)c1 (configuration not stated)	-	-	-	-	-
COc1cc(S(=O)(=O)N2CCCCCC2)c(OC)cc1Br	-	96	-	75	-
CN(C)c1cccc(C(=O)N/N=C/c2ccsc2)c1	.	.	-	.	.
O=C(Nc1ccc(Cl)cn1)C1CCCN1S(=O)(=O)c1ccc(Cl)cc1 (configuration not stated)	-	-	-	74	-
COc1ccc(-c2nnn(CC(=O)N(Cc3ccccc3Cl)C(C(=O)NCC3CCCO3)c3ccco3)n2)cc1OC (configuration not stated)	-	-	-	92	-
COc1ccc(S(=O)(=O)N(C)CC(=O)NCc2cccnc2)cc1OC	-	-	-	-	-
Cc1ccccc1NC(=O)Cn1nc(-c2ccccc2)nc1-c1ccccc1	-	-	-	56	-
Cc1nn(-c2cccc(Cl)c2)c2c1C(c1ccncc1)C(C#N)=C(N)O2 (configuration not stated)	-	50.4	-	62.4	-
CCOc1cc2[nH]c(=S)n(CCC(=O)NCc3ccc(OC)cc3)c(=O)c2cc1OCC	-	-	-	73.2	-
CC(=O)c1cc(-c2ccccc2)n(CC(=O)N2CCCCC2)c1C	-	-	-	-	-
COCCCNC(=O)CCc1nc(-c2ccccc2Cl)no1	-	-	-	-	-
SMILES	CYP2C9 act	CYP2C19 inh	Measles CPE	CYP2C9 inhib	CYP2C19 act
COc1ccc(NC(=O)c2ccc(C#N)cc2)cc1NS(=O)(=O)c1ccc(F)cc1	.	.	-	.	.
CC1CCN(S(=O)(=O)c2cn(C)c(=O)n(C)c2=O)CC1	-	-	-	-	-
COc1ccc(C(C)(C)C)cc1NC(=O)C1C2C=CC(C2)C1C(=O)O (configuration not stated)	-	-	34	-	-
Cc1cc(C)nc(SCC(=O)N/N=C/c2cccn2-c2cccc(C(F)(F)F)c2)n1	-	-	-	-	-
Cc1csc(N(C)C(=O)CSc2nnc(COc3ccccc3C)o2)n1	-	-	-	-	-
COc1ccc(/C=C/C(=O)NCCCn2ccnc2)cc1	.	.	-	.	.
Cc1ccc(S(=O)(=O)Nc2ccc3oc(=O)sc3c2)c(C)c1	-	67	-	64	-
CCN(C(=O)c1ccc(C(C)(C)C)cc1)c1nnc(Cn2nnc3ccccc32)s1	-	-	-	52	-
Cc1cc(C)c(C)c(OCCOCCNCc2ccccc2)c1	.	.	-	.	.
Cc1[nH]c(=S)[nH]c(=O)c1CCOc1ccccc1	-	-	-	-	-
O=C(CSc1nn(-c2ccccc2)c(=S)s1)NC1CCS(=O)(=O)C1 (configuration not stated)	.	.	-	.	.
O=C(c1ccc2snnc2c1)N1CCN(c2ccccc2)CC1	-	100	-	65	-
O=C(Nc1nc2ccccc2s1)C1CC(=O)N(c2ccc(Cl)cc2)C1 (configuration not stated)	-	-	-	54.4	-
